Data from PubChem BioAssay AID504842 (National Center for Advancing Translational Sciences (NCATS), 2011).
The campaign covered roughly 330,000 compounds. About 100 (0.03%) were called active. Another 1% or so got no clear call; they are omitted. The list comes from a sample in which actives are over-represented; it also holds similar structures and randomly drawn compounds. Values without a mark were called inactive. Calls follow the shape of the dose curve; as a rule, active = well fitted inhibition curve with a large enough effect; inconclusive = small, poorly fitted or top-dose-only effect; inactive = flat fitted curve, though single readings scatter.

The molecules below were run on Chaperonin Mm-Cpn (Methanococcus maripaludis) (assay: Inhibitors of TCP-1 ring complex (TRiC) of Methanococcus maripaludis (MmCpn): qHTS). Settings: purified Mm-Cpn ATPase, ADP Transcreener TR-FRET; series mostly up to 76.9 µM; activity, negative = inhibition: at the top concentration.
From the text: The eukaryotic chaperonin TRiC (for TCP-1 ring complex) is an essential and conserved chaperone required for the folding and activation of 10-15% of the proteins encoded by the human genome. […] The TRiC complex consist of two stacked 7-9 membered rings, each containing a central cavity. Substrates are folded within the cavity in an ATP-dependent manner. TRiC is a complex of eight different, essential proteins. As each of the genes encoding the eight subunits is essential for cell viability and no protocol has been developed to over-express this enzyme to high levels. That is why several groups studying the TRiC chaperonin have turned to the archaeal homolog of TRiC, Methanococcus maripaludis (Mm-CPN), and have used this enzyme as a model system for the study of the type II chaperonin family. Small molecule inhibitors of the Mm-CPN enzyme would be extremely useful to study the mechanism of chaperonin activity. Importantly, TRiC and Mm-CPN both require ATP hydrolysis for function. Furthermore, the ATP binding sites are highly conserved among these type II chaperonins. This provides us with an easy, well tested and straightforward assay to identify inhibitors of chaperonin activity. The Mm-CPN assay was developed in 1536-well plate format using the HTRF Transcreener ADP assay kit (Cisbio, Bedford, MA). This assay applied the time resolved fluorescence resonance energy transfer (TR-FRET) principle. ATP in the presence of Mm-CPN is converted to ADP + Pi. An antibody labeled with Eu3+-Cryptate specific and bound to ADP labeled with […] (d2) competes with the unlabeled ADP generated by Mm-CPN. The resulting TR-FRET signal is inversely proportional to the concentration of ADP in the sample. In this assay a reduction in TR-FRET signal is observed with ATP turnover. NIH Chemical Genomics Center [NCGC] NIH Molecular Libraries Probe Centers Network [MLPCN] MLPCN Grant: DA030554-01A1 Assay Submitter (PI): Judith Frydman, Stanford University
Purified Mm-CPN was supplied by the laboratory of Dr. Judith Frydman. Protein samples were stored at -80C as single use aliquots. Protein was thawed in ambient temperature water bath and placed on ice once thawed. Buffer was prepared fresh day of screen. The buffer composition below was used to prepare the working solution of the Mm-CPN protein and ATP substrate. The buffer is comprised of 30 mM TRIS pH 7.4, 100mM KCl, 5mM MgCl2, and 1mM DTT. A final concentration of 25nM Mm-CPN and 10uM ATP per well were used in the screen. Instructions according to the manufacturer were followed for the ADP Transcreener kit. Used 1536 well Greiner white, medium binding (MB), solid bottom plates. Plates were read on the PerkinElmer EnVision plate reader using Excitation = 320 nm and Emission = […], 665 nm. Protocol- 1.Dispense 1.5ul per well of working [Mm-CPN] = 50nM (or 75 ng / well) 2.Spin plate at 1000 rpm for 30 seconds 3.23nl of compound transferred per well 4.Incubate at 37degC for 10 minutes 5.Dispense 1.5ul per well of working [ATP] = 20uM 6.Incubate at 37degC for 30 minutes 7.Dispense 3ul per well of Anti-ADP Cryptate / ADP-d2 mix (prepared as instructed by Cisbio) 8.Incubate at ambient for 30 minutes 9.Read using EnVision
% is scaled to controls: 0 for no effect and ±100 for the full control effect; potency is read from the fitted curve at half-maximal effect.
Also: nearly all actives have a fitted effect of over 80% in size.
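For Potency in this document: enzyme at 25 nM with ATP substrate at 10 µM during the reaction.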

SMILES	activity, negative = inhibition	Potency
COC(=O)c1ccc(/C=C/c2c(-c3ccc(OC)cc3)sc3ccccc23)cc1	1.68%	
Cc1cccc(C(=O)O)c1[N+](=O)[O-]	0.41%	
N#Cc1ccc(-c2nc3cc(C#N)c(C#N)cc3nc2-c2ccccc2)cc1C#N	0.293%	
COc1cc(Br)c(-c2sc(Nc3ccccc3)n[n+]2-c2ccccc2)cc1OC	-8.15%	
CC(=O)N(C)c1ccc(NC(=O)C(F)(F)F)cc1	0.394%	
O=C(CCl)Nc1ccc(Sc2ccc(NC(=O)CCl)cc2)cc1	-5.44%	
CCOCc1c(C(=O)N2CCN(Cc3ccc(Br)s3)CC2)oc2ccccc12	0.351%	
OCCNc1nc2ccccc2n1-c1ncnc2sc3c(c12)CCC3	0.0901%	
CCCOC1CCCN(Cc2cn(C)nc2-c2ccccc2F)C1 (stereo unspecified)	-0.377%	
Cc1ccc(C)c(CSc2nc(-c3ccco3)nc3c2c(=O)n(C)c(=O)n3C)c1	2.6%	
CCCOc1ccc(C(=O)C(CCC(CNCC)C(=O)c2ccc(OCCC)cc2)CNCC)cc1 (stereo unspecified)	0.107%	
O=C(CN1CCN(C(=O)c2ccco2)CC1)Nc1ccc(Cl)c(C(F)(F)F)c1	-2.16%	
CCOc1cc(/C=C(/C#N)c2ccc(Cl)cc2)cc(Cl)c1OCC(=O)O	1.28%	
CC1(C)C/C(=C(/C#N)C(N)=O)CCO1	-0.376%	
CCn1c2ccccc2c2cc(NC(=O)Nc3ccc([N+](=O)[O-])cc3C)ccc21	1.13%	
O=C(CSc1ncnc2c1cnn2CCc1ccccc1)Nc1ccc(F)cc1	-0.16%	
CCc1ccc(Nc2n[n+](-c3ccccc3)c(-c3cccc(Cl)c3Cl)s2)cc1		56.2 µM (active)
COc1ccc2nc(NC3=NCN(CC4CCCO4)CN3)nc(C)c2c1 (stereo unspecified)	1.76%	
CCOC(=O)NC(=O)C(=CNc1cccc(OC)c1)C(=O)NC(=O)OCC	-0.345%	
CCCSC1=C(C#N)C(c2ccccc2C)C(C(=O)OC)C(=O)N1 (stereo unspecified)	0.631%	
C/C=N/N(c1ccccc1)c1ccccc1	-0.868%	
O=C(CN1CCN(C2CCS(=O)(=O)C2)CC1)N1N=C(c2ccc(Cl)cc2)CC1c1ccco1 (stereo unspecified)	-0.933%	

SMILES	activity, negative = inhibition	Potency
CCOC(=O)CN1C(=O)N[C@@H](c2ccc(Br)cc2)C(C(C)=O)=C1C	0.237%	
Cc1ccc(S(=O)(=O)Nc2ccc3c(c2)C(=O)N([C@H](C)CO)C[C@@H](C)[C@@H](CN(C)C(=O)Nc2cccc4ccccc24)O3)cc1	2.37%	
O=C(O)C1CCN(C(=O)c2cc(F)cc3c2OCOC3)CC1	2.42%	
CCc1nnc(NC(=O)C2CCN(C(=O)c3ccccc3C)CC2)s1	0.687%	
Nc1ccc(Cl)c(S(=O)(=O)Nc2ccccc2Cl)c1	1.09%	
Nc1ccc(Nc2cc(O)c3ncccc3c2)cc1	-3.06%	
c1ccc(-c2nnc3n2NC(c2ccc4c(c2)OCO4)S3)cc1 (stereo unspecified)	1.41%	
Cc1ccc(NC2=C(Cl)C(=O)OC2OC(=O)c2ccccc2C)cc1 (stereo unspecified)	-12.6%	
CCOc1ccc(NC(=O)CN(C)C(=O)c2cccc(S(=O)(=O)N3CCCC3)c2)cc1OCC	2%	
Cn1c(=O)n(C)c2cc(CNc3ccc(N4CCOCC4)c(C(=O)O)c3)ccc21	-1.23%	
CC(=O)Nc1cccc2c1[n+]([O-])c(C)c(C)[n+]2[O-]	0.959%	
CC(OC(=O)Cc1ccc(F)cc1)C(=O)N1CCc2ccccc21 (stereo unspecified)	-0.947%	
CCCN1Cc2cccc(C(=O)Nc3ccc(S(=O)(=O)N4CCCCCC4)cc3)c2C1=O	-4.72%	
CC(C)CCN1CCN(Cc2ccc(C(F)(F)F)cc2)CC1CCO (stereo unspecified)	0.684%	
COc1ccc2c3c(c(=O)oc2c1)C1O[C@](CCCCN2C(=O)c4ccccc4C2=O)(Cc2c1ccc1ccccc21)O3	1.5% [at 15.4 µM]	
Cn1c2c(c(=O)n(C)c1=O)C(c1cccc(F)c1)C(C#N)=C(N)O2 (stereo unspecified)	-1.49%	
CC(=O)c1nn(-c2cccc(C(F)(F)F)c2)c(=O)[nH]c1=O	-0.223%	
CC(C#N)(NC(=O)CN1CCN(S(=O)(=O)c2cc(C(F)(F)F)ccc2Cl)CC1)C1CC1 (stereo unspecified)	3.45%	
O=C(Cn1nc([N+](=O)[O-])nc1Br)NC1CCCCC1	2.19%	
Cc1ccc(-n2nc3c(=O)n(C(C)C(=O)NCc4ccc5c(c4)OCO5)nc(C)c3c2C)cc1 (stereo unspecified)	-0.0835%	
NC(=O)CN1CCCC1c1ccc2c(c1)OCCO2 (stereo unspecified)	0.0789%	
COCCn1c(SCC(=O)N2CCCCCC2)nc2c(c1=O)SCC2	-22%	

SMILES	activity, negative = inhibition	Potency
Cc1cccc(N(Cc2ccccc2)C(=O)c2ccccc2F)c1	-2.75%	
Cc1nc(NC2=NC(C(=O)Nc3ccc(Cl)cc3)CC(=O)N2)nc2ccccc12 (stereo unspecified)	0.566%	
CC(NC(=O)COC(=O)c1ccc(Cl)cc1O)c1ccc(F)cc1 (stereo unspecified)	-3.48%	
CN(CC(=O)NCCc1ccc(F)cc1)CC(=O)Nc1ccc(F)c(F)c1F	1.1%	
Cc1cc(NC(=O)/C=C/C(=O)N(c2ccccc2C)C(C(=O)NC2CCCC2)c2ccc(F)cc2)no1 (stereo unspecified)	0.316%	
CC(C)OC(=O)C(C#N)c1nc2ccccc2nc1N1CCN(Cc2ccc3c(c2)OCO3)CC1 (stereo unspecified)	-0.332%	
CCOc1ccccc1NS(=O)(=O)c1cc2c3c(c1)C(C)C(=O)N3CCC2 (stereo unspecified)	-0.707%	
O=C(CN1CCCSc2ccccc21)N1CCN(S(=O)(=O)c2ccccc2)CC1	-5.83%	
CCOC(=O)c1c(N)c(C#N)nn1-c1ccccc1C(=O)OC	-12.9%	
Cc1ccc(NC(=O)Cn2cccc2C2=NC(c3ccccc3)CO2)c(C)c1 (stereo unspecified)	-0.418%	
CC(C)c1nc2oc3c(N4CCN(C)CC4)ncnc3c2c2c1CCC2	-8.03%	
CCCCc1ccc(NC(=O)CN2C(=O)NC(Cc3ccccc3)C2=O)cc1 (stereo unspecified)	-0.0707%	
Cc1ccccc1NC(=O)CCNS(=O)(=O)c1ccc2[nH]c(=O)oc2c1	-1.52%	
CCOc1ccc(NC(=O)COC(=O)C2CCC(=O)N2)c([N+](=O)[O-])c1 (stereo unspecified)	-2.17%	
COc1ccc(-c2[nH]ncc2CN(Cc2nccn2C)C(C)C)cc1F	-2.61%	
O=C(COC(=O)Cn1[nH]c(=O)c2ccccc2c1=O)Nc1ncc(Cl)cc1Cl	0.0983%	
Cc1ccc2[nH]c(=O)c(CN(C)S(=O)(=O)c3cccc4nonc34)cc2c1	-2.84%	
O=C(CCNS(=O)(=O)c1ccccc1)NCCCc1ccccc1	-1.66%	
CC(=O)NC(NC(=S)Nc1c(C)n(C)n(-c2ccccc2)c1=O)C(Cl)(Cl)Cl (stereo unspecified)	0.437%	
CCCCN(CCCC)CCC(O)c1cc2c(Cl)cc(Cl)cc2c2cc(C(F)(F)F)ccc12 (stereo unspecified)	-0.59%	
Cc1cccc(C(=O)Nc2ccc(Oc3cnccn3)cc2)c1	-0.493%	
O=C(c1c(F)cccc1F)N1CCN(c2ncc(Br)cn2)CC1	0.0114%	
